Bioassay records deposited in PubChem by several laboratories.
Gli-Sufu block – blocks Gli-Sufu signaling in a luciferase reporter | Sufu-KO-LIGHT fibroblasts, Gli luciferase reporter luminescence | inhibition, % at 5 µM | hit rate 0.74% among 340,000;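 active means inhibition above about 55%, limit read from the data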;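 further: 0% = DMSO-treated cells and 100% = wells with medium but no cells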
NCOA3 inh – inhibits human SRC3 coactivator; hit rate 0.17% among 360,000; AID 588352; inhibition, % at 3.6 µM; Q9Y6Q9; HEK293 GAL4-SRC3 luciferase reporter, luminescence;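 active means inhibition above a per-campaign cutoff, the mean of all compounds plus 3 SD, cut at about 60% in these data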;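 further: 0% = DMSO-treated cells and 100% = gossypol-treated cells at 36 µM; higher means less SRC3-driven luciferase light from the GAL4 reporter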
NCOA2 inhibitor – inhibits human steroid receptor coactivator 2 | Q15596 | HEK293 GAL4-SRC2 luciferase reporter, luminescence | inhibition, % at 9 µM | hit rate 0.17% among 370,000 | AID 651957;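 active means inhibition above the mean inhibition of all tested compounds plus 3 SD, set per campaign, cut at about 52% in these data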;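 further: 0% = DMSO treated cells and 100% = cells given Gossypol at 36 µM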
COUP-TFII inh – NR2F2 (human) inhibition, primary screen. P24468. HEK293T NGFI-A luciferase reporter, luminescence. inhibition, % at 8.6 µM. hit rate 0.7% among 370,000;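 active means inhibition above a per-plate cutoff, mean inhibition of test wells between control levels plus 3 SD, cut at about 38% in these data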;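 further: cells cotransfected with COUP-TFII expression vector driving the NGFI-A reporter; 0% = median of COUP-TF2 test wells and 100% = reporter-only cells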
Target sequence (P24468 whole entry, looked up): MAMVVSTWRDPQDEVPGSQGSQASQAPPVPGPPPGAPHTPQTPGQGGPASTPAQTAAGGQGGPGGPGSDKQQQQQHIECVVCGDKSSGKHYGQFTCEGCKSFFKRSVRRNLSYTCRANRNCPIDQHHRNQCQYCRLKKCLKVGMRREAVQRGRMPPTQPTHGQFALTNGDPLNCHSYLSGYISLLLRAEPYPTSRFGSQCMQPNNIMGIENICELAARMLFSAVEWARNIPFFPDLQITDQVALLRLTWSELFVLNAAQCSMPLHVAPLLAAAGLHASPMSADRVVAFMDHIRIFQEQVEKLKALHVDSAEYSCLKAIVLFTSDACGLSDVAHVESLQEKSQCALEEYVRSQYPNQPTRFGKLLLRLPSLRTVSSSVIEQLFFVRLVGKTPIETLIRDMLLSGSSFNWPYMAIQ
NCOA1 inh – inhibitors of human steroid receptor coactivator 1 (SRC1) | inhibition, % at 3.6 µM | hit rate 0.12% among 360,000 | HEK293 GAL4-SRC1 luciferase reporter, luminescence;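 active means inhibition above the campaign mean plus 3 SD, with each screening campaign given its own cutoff, cut at about 60% in these data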;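 further: 0% = DMSO treated cells and 100% = gossypol at 36 µM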
LRH-1 inv ag – inverse agonists of human LRH-1 (NR5A2). HEK293T StAR-luciferase reporter, LRH-1 transfected, 24 h. inhibition, % at 3.6 µM. AID 602396. hit rate 0.13% among 360,000. O00482;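 active means inhibition above the mean inhibition of all tested compounds plus 3 SD, cut at about 73% in these data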;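 further: 0% = DMSO wells and 100% = reporter-only cells lacking LRH-1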
* = called active by the depositor. Most compounds without a hit are left out; they make up all but 1.3% or so of the library.

What do the screens show for `Cc1ccc(NC2=C/C(=N\S(=O)(=O)c3cccs3)c3ccccc3C2=O)c(C)c1`?
Gli-Sufu block: 65*; NCOA3 inh: 70*; NCOA1 inh: 67*; LRH-1 inv ag: 40

Results for CCN1CCN(C(c2cccnc2)c2c(NC(=O)c3ccco3)sc(C)c2C)CC1 (stereo unspecified) ?
Gli-Sufu block: 1; NCOA3 inh: -9; NCOA2 inhibitor: -23; COUP-TFII inh: 6; NCOA1 inh: -1; LRH-1 inv ag: 0

Results for NC(=O)c1c(N)[nH]c(C(=O)c2ccccc2)c1-c1ccccn1 ?
COUP-TFII inh: -2

How did COc1ccc(-c2n(CC(=O)OC3CC(C)CCC3C(C)C)c3ccccc3[n+]2C)cc1 (stereo unspecified) do in these assays?
Gli-Sufu block: 86*; NCOA3 inh: 70*; NCOA2 inhibitor: 18; COUP-TFII inh: -21; NCOA1 inh: 24; LRH-1 inv ag: 59

How did CCCCOCCCNC(=O)C[C@H]1C[C@@]2(C(=O)OC)C(=C[C@H](C(C)C)O[C@@H]2C2CC2)N(Cc2ccc(Cl)cc2Cl)C1=O do in these assays?
NCOA2 inhibitor: -8; COUP-TFII inh: -3

Results for CC1CN(S(=O)(=O)c2cccc(C(=O)NCCCn3ccnc3)c2)CC(C)O1 (stereo unspecified) ?
Gli-Sufu block: -6; NCOA3 inh: 7; NCOA2 inhibitor: -4; COUP-TFII inh: 5; NCOA1 inh: -8; LRH-1 inv ag: -2

What do the screens show for `CCn1nc([N+](=O)[O-])c(C(C#N)c2nc3cc(C(F)(F)F)ccc3s2)c(Cl)c1=O` (stereo unspecified)?
Gli-Sufu block: -3; NCOA3 inh: 62*; NCOA2 inhibitor: -11; COUP-TFII inh: 17; NCOA1 inh: -45; LRH-1 inv ag: 14

What do the screens show for `NC(=S)NN=Cc1nccc2c(C(F)(F)C(F)(F)C(F)(F)F)cccc12`?
NCOA3 inh: 93*; NCOA2 inhibitor: 47; COUP-TFII inh: 28; NCOA1 inh: 92*; LRH-1 inv ag: 97*

What do the screens show for `C[N+](C)(CCOc1ccccc1)Cc1ccccc1`?
Gli-Sufu block: 10; NCOA3 inh: -1; NCOA2 inhibitor: 6; COUP-TFII inh: 10; NCOA1 inh: -1; LRH-1 inv ag: 13

What do the screens show for `CCCC1Oc2ccccc2C(=O)N(CC(=O)c2ccc3c(c2)OCCO3)C1=O` (stereo unspecified)?
Gli-Sufu block: -48; NCOA3 inh: -56; NCOA2 inhibitor: -23; COUP-TFII inh: -18; NCOA1 inh: -2; LRH-1 inv ag: 4

What do the screens show for `COc1ccc(CNC2CCC23CCC(C)CC3)cc1` (stereo unspecified)?
COUP-TFII inh: -14

What do the screens show for `CC(C)(C)OC(=O)N1Cc2ccccc2C[C@H]1C(=O)NCC(=O)Nc1ccc2c(c1)OCCO2`?
Gli-Sufu block: 34; NCOA3 inh: 60; NCOA2 inhibitor: 54*; COUP-TFII inh: 24; NCOA1 inh: 42; LRH-1 inv ag: 37

How did Cc1ccc(C2=NC(C(F)(F)F)(C(F)(F)F)c3c(n(-c4ccc(F)cc4)c(=O)[nH]c3=O)N2)cc1 do in these assays?
Gli-Sufu block: 40; NCOA3 inh: 15; NCOA2 inhibitor: 10; COUP-TFII inh: -5; NCOA1 inh: -1; LRH-1 inv ag: 13

What do the screens show for `O=C(OCCCN1CCC2(CCC(c3ccccc3)CC2)C1=O)c1ccccc1` (stereo unspecified)?
NCOA2 inhibitor: -5; COUP-TFII inh: 8

How did COc1cc(C(=O)NN=C2c3ccccc3-c3ccccc32)cc(OC)c1OC do in these assays?
NCOA2 inhibitor: 6; COUP-TFII inh: -68

Results for CNC(=O)COC(=O)COc1ccc2c(C)cc(=O)oc2c1 ?
Gli-Sufu block: -7; NCOA3 inh: 0; NCOA2 inhibitor: 2; COUP-TFII inh: -3; NCOA1 inh: 5; LRH-1 inv ag: 6

Results for Cn1c(=O)c2c(ncn2Cc2ccc(O)c([N+](=O)[O-])c2)n(C)c1=O ?
NCOA2 inhibitor: 1; COUP-TFII inh: -3

What do the screens show for `COc1cccc2c1C1COC3C4CC(C(=O)O)C(C(C2)N13)N4C` (stereo unspecified)?
Gli-Sufu block: 21; NCOA3 inh: 5; NCOA2 inhibitor: 22; COUP-TFII inh: -20; NCOA1 inh: 21; LRH-1 inv ag: 88*

What do the screens show for `COC1=C(N)C(=O)c2nc(-c3nc(C(=O)O)c(C)c(-c4ccc(OC)c(OC)c4O)c3N)ccc2C1=O`?
Gli-Sufu block: 89*

How did C=C1C(=O)[C@]23C[C@H]1CCC2[C@@]1(C)C(C[C@@H]3O)[C@](C)(C(=O)OC)CC[C@@H]1O (stereo partly specified) do in these assays?
NCOA3 inh: 40; NCOA2 inhibitor: 64*; COUP-TFII inh: 27; NCOA1 inh: 43; LRH-1 inv ag: 48

How did CCCCN1/C(=C/c2ccc3ccccc3[n+]2CC)Sc2ccccc21 do in these assays?
Gli-Sufu block: 88*; NCOA3 inh: 49; NCOA1 inh: 21; LRH-1 inv ag: 48

What do the screens show for `Cc1ccc(NCCN(C)C)c2c(=O)c3cc(O)ccc3sc12`?
Gli-Sufu block: 66*; NCOA3 inh: 59; NCOA2 inhibitor: -69; COUP-TFII inh: -94; NCOA1 inh: 64*; LRH-1 inv ag: 43

Results for O=C1C(Nc2ccc(O)cc2)=C/C(=N/S(=O)(=O)c2cccs2)c2ccccc21 ?
Gli-Sufu block: 94*; NCOA3 inh: 90*; NCOA2 inhibitor: 71*; COUP-TFII inh: 78*; NCOA1 inh: 88*; LRH-1 inv ag: 86*

What do the screens show for `CCCCOCCCNC(=O)C[C@H]1C[C@@]2(C(=O)OC)C(=C[C@H](C(C)(C)C)O[C@@H]2C)N(Cc2cccc3ccccc23)C1=O`?
NCOA2 inhibitor: 5; COUP-TFII inh: 6

Results for CCN1/C(=C/c2ccc3ccccc3[n+]2CC)C=Cc2ccccc21 ?
Gli-Sufu block: 92*; NCOA3 inh: 87*; NCOA2 inhibitor: 12; COUP-TFII inh: 75*; NCOA1 inh: 68*; LRH-1 inv ag: 98*

How did Cc1ccc(S(=O)(=O)N(C)C)cc1NC(=S)N1CCN(Cc2ccc3c(c2)OCO3)CC1 do in these assays?
Gli-Sufu block: 55*; NCOA3 inh: 1; NCOA2 inhibitor: 19; COUP-TFII inh: 19; NCOA1 inh: 0; LRH-1 inv ag: 11

Results for O=c1[nH]cnc2c1nnn2C1OC(CO)C(O)C1O (stereo unspecified) ?
NCOA3 inh: 61; NCOA2 inhibitor: 23; COUP-TFII inh: -10; NCOA1 inh: 41; LRH-1 inv ag: 85*

What do the screens show for `COc1ccc(C(=O)C(CCC(CNC(C)(C)C)C(=O)c2ccc(OC)cc2)CNC(C)(C)C)cc1` (stereo unspecified)?
Gli-Sufu block: -11; NCOA3 inh: 35; NCOA2 inhibitor: 54*; COUP-TFII inh: 3; NCOA1 inh: 23; LRH-1 inv ag: 12

Results for c1ccc(-c2noc(-c3ccc4ccccc4c3)n2)nc1 ?
Gli-Sufu block: 62*; NCOA3 inh: 56; NCOA1 inh: 30; LRH-1 inv ag: 20
